Here are results for 9 compounds from ChEMBL document CHEMBL1157539, “Thousands of chemical starting points for antimalarial lead identification” (Nature, 2010).

Format in all cases: functional
For assay [1], the system named is Plasmodium falciparum. Put plainly: GSK_TCMDC: Inhibition of Plasmodium falciparum 3D7 in whole red blood cells, using parasite LDH activity as an index of growth. Test compounds present at 2uM.
In assay [2] the test system is Plasmodium falciparum. Put plainly: GSK_TCMDC: Inhibition of Plasmodium falciparum Dd2 in whole red blood cells, using parasite LDH activity as an index of growth. Test compounds present at 2uM.
The test system of a further assay is HepG2. Put plainly: GSK_TCMDC: Percent inhibition of human HepG2 cell line. Test compounds present at 10uM.

As for `COc1ccc(NC(=O)[C@H](Cc2ccccc2)Nc2cc(C)nc(NCCN3CCCC3)n2)cc1.O=C(O)C(F)(F)F`, the Inhibition is given as 97% in the assay with Plasmodium falciparum [1], 3% with Plasmodium falciparum [2] and 15% in the assay on HepG2.

`Cc1cccc2nc(-c3ccc(-c4ccc(CN5CCCC(N)C5)cc4)s3)[nH]c12.O=C(O)C(F)(F)F` (configuration not stated): the Inhibition with Plasmodium falciparum [1] is 100%; in the assay on Plasmodium falciparum [2] it was 100%; with HepG2, 29%.

`CS(=O)(=O)O.NC1=NC(CCc2ccccc2)N(c2ccccc2)C(N)=N1` (configuration not stated): the Inhibition was 94% with Plasmodium falciparum [1], 15% in the assay with Plasmodium falciparum [2] and 1% with HepG2.

On to `CCc1c(C)nc(-n2nc(C)cc2NC(=O)CC(c2ccccc2)c2ccccc2)[nH]c1=O`, for which the Inhibition in the assay with Plasmodium falciparum [1] amounted to 97%; in the assay on Plasmodium falciparum [2], 98%; in the assay with HepG2, 41%.

In the case of `O=C(NCc1ccccc1)OC1CNCCC1c1ccc(C(O)Cc2ccccc2)cc1.O=C(O)C(F)(F)F` (configuration not stated), the Inhibition in the assay on Plasmodium falciparum [1] came out at 87%; in the assay with Plasmodium falciparum [2], 5%; with HepG2 it was 8%.

For the compound `C=CCOC(=O)O[C@@H]1[C@@H](OC(=O)OCC=C)[C@@H](OC)O[C@H](COC(c2ccccc2)(c2ccccc2)c2ccccc2)[C@H]1OC(=O)OCC=C`, the figures for the Inhibition in the assay on Plasmodium falciparum [1], in the assay on Plasmodium falciparum [2] and in the assay on HepG2 were 95%, 96% and 5%, respectively.

For `O=C(NC(CCCN1CCC2(CC1)OCc1ccccc12)c1ccc(Cl)c(Cl)c1)c1cc(C(F)(F)F)cc(C(F)(F)F)c1` (configuration not stated), the Inhibition with Plasmodium falciparum [1] came out at 100%; in the assay with Plasmodium falciparum [2], 99%; in the assay on HepG2, 55%.

With `Cn1c2c(c3ccccc31)CN(CCC1(c3ccc(Cl)c(Cl)c3)CN(C(=O)Cc3ccccc3)CCO1)CC2` (configuration not stated), the Inhibition worked out at 95% with Plasmodium falciparum [1], 91% in the assay with Plasmodium falciparum [2] and 22% in the assay on HepG2.

As for `Cc1cccc2nc(-c3ccc(-c4ccc(NC(=O)C(=O)c5cccn5C)cc4)cc3)[nH]c12`, the Inhibition with Plasmodium falciparum [1] was found to be 95%; with Plasmodium falciparum [2], 15%; in the assay on HepG2, 40%.

For orientation: Inhibition means the relative decrease from the control value, in per cent. A high value points to a strong effect.
